# Data reported in the supplement of paper PMC10849652.
# Targets with a hit are over-represented here; the source holds about 7,900 in all. About 0.6% of all pairs of compound and target were hits. Values without a mark were called inactive.
# Columns and labels:
# Test in all cases: log2 fold change, soluble protein after heating vs DMSO (PISA); higher = thermal stabilisation; K562 cells, 10 uM, 30 min; active = over 0.2 and 3.5 SD of the protein, either way, in both replicates (recomputed)
# [1] = compound: CS(=O)(=O)c1ccc(-c2cnc(N)c(C(=O)Nc3ccccc3)n2)cc1
# Method in brief: (§1)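 K562 cells (2×10^6 cells/mL) were treated with 10 μM compound for 30 min, and aliquots were heated for 3 min over 48°C-58°C. Pooled aliquots were extracted in PBS with 0.5% NP-40 at 4°C, and the supernatant after 21,000xg for 90 min was measured by TMTpro 16plex LC-MS/MS with channel sums equalised. Reported thermal stability, relative to control samples and from duplicates, is a log2 fold change.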
# crizotinib = compound: C[C@@H](Oc1cc(-c2cnn(C3CCNCC3)c2)cnc1N)c1c(Cl)ccc(F)c1Cl [crizotinib]
# Method in brief: as §1
# [2] = compound: C[C@@H]1COCCN1C2=NC(=NC(=C2)C3(CC3)S(=O)(=O)C)C4=C5C=CNC5=CC=C4
# Method in brief: as §1
# [3] = compound: C[C@H](C1=CC=C(C=C1)C(=O)NC2=C3C=CNC3=NC=C2)N
# Method in brief: as §1
# duvelisib = compound: C[C@H](Nc1ncnc2nc[nH]c12)c1cc2cccc(Cl)c2c(=O)n1-c1ccccc1 [duvelisib]
# Method in brief: as §1
# gandotinib = compound: Cc1cc(Nc2cc(CN3CCOCC3)c3nc(C)c(Cc4ccc(Cl)cc4F)n3n2)n[nH]1 [gandotinib]
# Method in brief: as §1
# tozasertib = compound: Cc1cc(Nc2cc(N3CCN(C)CC3)nc(Sc3ccc(NC(=O)C4CC4)cc3)n2)n[nH]1 [tozasertib]
# Method in brief: as §1
# [4] = compound: Cc1cc(SCc2sc(-c3ccc(C(F)(F)F)cc3)nc2C)ccc1OCC(=O)O
# Method in brief: as §1
# doramapimod = compound: Cc1ccc(-n2nc(C(C)(C)C)cc2NC(=O)Nc2ccc(OCCN3CCOCC3)c3ccccc23)cc1 [doramapimod]
# Method in brief: as §1
# ispinesib = compound: Cc1ccc(C(=O)N(CCCN)[C@@H](c2nc3cc(Cl)ccc3c(=O)n2Cc2ccccc2)C(C)C)cc1 [ispinesib]
# Method in brief: as §1
# Chain of UniProt Q13200 (Q13200 whole entry, looked up): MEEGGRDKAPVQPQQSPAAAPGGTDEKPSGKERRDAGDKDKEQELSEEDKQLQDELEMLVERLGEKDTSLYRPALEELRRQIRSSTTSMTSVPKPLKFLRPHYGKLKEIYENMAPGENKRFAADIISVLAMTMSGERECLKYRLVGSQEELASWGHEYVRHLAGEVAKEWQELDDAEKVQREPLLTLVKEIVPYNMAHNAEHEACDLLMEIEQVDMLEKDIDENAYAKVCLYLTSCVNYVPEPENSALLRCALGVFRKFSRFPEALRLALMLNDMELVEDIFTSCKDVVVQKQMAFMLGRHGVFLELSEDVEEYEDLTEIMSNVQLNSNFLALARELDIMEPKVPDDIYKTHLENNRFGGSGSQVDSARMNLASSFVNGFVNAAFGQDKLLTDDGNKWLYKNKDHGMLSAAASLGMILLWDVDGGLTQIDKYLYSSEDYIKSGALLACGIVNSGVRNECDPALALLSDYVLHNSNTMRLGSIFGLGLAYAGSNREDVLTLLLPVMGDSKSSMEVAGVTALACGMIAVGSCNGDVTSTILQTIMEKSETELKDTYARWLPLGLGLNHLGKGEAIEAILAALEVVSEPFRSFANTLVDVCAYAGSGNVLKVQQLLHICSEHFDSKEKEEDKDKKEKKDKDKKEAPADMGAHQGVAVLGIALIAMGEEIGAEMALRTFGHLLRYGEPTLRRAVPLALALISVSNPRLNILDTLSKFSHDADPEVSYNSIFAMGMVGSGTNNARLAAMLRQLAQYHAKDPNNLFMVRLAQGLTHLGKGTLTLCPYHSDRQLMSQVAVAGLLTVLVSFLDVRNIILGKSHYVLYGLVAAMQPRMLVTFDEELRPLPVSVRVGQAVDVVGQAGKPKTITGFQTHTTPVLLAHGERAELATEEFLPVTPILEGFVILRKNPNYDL
# Chain of UniProt Q16537 (Q16537 whole entry, looked up): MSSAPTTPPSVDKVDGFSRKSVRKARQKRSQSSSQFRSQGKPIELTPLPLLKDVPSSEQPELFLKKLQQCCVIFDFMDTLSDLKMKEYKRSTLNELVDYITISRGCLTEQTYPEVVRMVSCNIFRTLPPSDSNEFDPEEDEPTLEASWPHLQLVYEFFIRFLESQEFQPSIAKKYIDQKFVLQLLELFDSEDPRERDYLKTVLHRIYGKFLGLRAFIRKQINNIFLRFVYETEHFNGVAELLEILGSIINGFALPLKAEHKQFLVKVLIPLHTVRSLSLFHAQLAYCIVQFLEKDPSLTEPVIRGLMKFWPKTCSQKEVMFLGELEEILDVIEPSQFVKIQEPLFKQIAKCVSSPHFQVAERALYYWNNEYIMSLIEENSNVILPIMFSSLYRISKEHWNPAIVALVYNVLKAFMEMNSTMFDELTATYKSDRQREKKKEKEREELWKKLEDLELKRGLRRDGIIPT
# Chain of UniProt Q15054 (Q15054 whole entry, looked up): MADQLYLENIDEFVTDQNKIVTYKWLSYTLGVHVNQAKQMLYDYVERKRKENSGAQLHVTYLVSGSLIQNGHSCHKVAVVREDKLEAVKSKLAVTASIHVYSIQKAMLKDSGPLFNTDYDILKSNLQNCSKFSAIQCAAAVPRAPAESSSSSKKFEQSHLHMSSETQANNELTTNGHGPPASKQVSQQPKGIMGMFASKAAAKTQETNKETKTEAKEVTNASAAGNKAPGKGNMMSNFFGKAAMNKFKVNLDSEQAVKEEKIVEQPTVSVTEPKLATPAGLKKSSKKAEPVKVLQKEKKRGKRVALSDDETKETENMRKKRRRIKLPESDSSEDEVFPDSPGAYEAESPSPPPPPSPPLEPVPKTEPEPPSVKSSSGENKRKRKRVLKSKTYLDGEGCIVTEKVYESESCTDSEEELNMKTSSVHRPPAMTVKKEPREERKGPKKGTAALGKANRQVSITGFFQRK
# Chain of UniProt Q86YH6 (Q86YH6 whole entry, looked up): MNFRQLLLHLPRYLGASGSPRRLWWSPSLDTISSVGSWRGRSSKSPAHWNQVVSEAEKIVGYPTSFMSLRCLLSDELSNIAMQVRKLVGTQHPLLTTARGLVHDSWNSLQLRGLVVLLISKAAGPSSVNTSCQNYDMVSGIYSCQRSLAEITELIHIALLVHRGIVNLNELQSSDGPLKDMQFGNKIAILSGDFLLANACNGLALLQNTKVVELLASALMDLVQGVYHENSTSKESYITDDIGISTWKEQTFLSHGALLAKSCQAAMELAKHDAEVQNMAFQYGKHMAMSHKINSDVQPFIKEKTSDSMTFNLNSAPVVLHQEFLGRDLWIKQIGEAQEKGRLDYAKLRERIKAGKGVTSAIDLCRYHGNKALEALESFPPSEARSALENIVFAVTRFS
# Chain of UniProt P78356 (P78356 whole entry, looked up): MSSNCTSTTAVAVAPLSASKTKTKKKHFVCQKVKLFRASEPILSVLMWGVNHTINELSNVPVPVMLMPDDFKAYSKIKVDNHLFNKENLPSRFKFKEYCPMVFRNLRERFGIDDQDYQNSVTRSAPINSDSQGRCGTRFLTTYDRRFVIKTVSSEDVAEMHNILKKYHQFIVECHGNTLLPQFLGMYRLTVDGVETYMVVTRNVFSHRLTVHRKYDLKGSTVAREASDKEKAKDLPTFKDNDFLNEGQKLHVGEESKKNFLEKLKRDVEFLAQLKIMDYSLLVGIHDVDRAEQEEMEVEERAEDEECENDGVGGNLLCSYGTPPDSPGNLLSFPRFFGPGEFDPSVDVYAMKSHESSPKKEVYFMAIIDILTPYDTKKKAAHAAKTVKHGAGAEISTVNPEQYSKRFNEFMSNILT
# Chain of UniProt O60925 (O60925 whole entry, looked up): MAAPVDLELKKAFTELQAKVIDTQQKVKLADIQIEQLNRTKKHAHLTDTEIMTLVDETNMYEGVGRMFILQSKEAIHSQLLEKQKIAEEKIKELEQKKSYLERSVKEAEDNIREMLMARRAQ
# Chain of UniProt Q6P4A8 (Q6P4A8 whole entry, looked up): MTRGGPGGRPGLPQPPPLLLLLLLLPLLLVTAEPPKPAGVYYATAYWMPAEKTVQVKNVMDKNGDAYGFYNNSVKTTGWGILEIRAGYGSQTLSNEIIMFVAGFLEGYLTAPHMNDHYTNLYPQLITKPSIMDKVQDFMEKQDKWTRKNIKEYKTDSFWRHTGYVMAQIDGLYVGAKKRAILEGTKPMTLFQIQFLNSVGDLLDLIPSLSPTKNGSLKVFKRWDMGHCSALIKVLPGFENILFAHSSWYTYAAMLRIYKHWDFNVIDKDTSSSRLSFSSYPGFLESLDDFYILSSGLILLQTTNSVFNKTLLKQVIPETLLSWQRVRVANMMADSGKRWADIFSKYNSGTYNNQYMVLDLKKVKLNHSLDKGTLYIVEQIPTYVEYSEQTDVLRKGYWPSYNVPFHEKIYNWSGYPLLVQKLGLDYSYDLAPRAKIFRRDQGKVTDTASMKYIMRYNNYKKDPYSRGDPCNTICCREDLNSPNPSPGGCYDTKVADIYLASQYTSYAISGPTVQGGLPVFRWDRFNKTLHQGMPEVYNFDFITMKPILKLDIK
# Chain of UniProt O00628 (O00628 whole entry, looked up): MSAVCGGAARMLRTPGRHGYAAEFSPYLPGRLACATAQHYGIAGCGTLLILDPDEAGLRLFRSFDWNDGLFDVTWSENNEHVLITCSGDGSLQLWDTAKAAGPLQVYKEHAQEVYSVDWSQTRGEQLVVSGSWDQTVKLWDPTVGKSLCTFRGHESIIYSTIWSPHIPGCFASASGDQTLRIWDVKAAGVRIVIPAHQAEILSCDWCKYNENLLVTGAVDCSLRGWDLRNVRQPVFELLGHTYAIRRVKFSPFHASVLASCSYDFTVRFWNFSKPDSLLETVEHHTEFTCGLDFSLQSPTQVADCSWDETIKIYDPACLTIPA
# Chain of UniProt O96011 (O96011 whole entry, looked up, change not shown): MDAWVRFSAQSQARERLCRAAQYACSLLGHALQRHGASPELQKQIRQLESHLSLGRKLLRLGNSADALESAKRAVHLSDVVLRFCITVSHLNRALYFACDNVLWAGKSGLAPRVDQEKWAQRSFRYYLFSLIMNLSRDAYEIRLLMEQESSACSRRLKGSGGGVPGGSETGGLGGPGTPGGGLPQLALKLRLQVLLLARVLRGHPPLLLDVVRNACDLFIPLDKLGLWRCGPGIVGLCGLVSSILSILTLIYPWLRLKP
# Chain of UniProt Q16401 (Q16401 whole entry, looked up): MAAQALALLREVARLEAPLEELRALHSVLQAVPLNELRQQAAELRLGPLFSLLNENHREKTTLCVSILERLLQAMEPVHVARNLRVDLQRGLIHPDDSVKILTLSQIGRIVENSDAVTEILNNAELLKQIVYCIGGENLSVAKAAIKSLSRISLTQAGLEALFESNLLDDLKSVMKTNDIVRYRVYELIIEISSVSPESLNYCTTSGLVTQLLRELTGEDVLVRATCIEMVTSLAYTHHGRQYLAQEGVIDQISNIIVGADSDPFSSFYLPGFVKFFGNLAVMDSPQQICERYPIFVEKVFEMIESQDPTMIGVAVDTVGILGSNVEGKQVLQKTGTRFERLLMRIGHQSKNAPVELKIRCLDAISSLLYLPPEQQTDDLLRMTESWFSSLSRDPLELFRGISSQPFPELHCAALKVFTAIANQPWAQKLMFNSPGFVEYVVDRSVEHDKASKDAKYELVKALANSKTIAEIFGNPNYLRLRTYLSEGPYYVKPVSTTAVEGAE
# Chain of UniProt O15355 (O15355 whole entry, looked up): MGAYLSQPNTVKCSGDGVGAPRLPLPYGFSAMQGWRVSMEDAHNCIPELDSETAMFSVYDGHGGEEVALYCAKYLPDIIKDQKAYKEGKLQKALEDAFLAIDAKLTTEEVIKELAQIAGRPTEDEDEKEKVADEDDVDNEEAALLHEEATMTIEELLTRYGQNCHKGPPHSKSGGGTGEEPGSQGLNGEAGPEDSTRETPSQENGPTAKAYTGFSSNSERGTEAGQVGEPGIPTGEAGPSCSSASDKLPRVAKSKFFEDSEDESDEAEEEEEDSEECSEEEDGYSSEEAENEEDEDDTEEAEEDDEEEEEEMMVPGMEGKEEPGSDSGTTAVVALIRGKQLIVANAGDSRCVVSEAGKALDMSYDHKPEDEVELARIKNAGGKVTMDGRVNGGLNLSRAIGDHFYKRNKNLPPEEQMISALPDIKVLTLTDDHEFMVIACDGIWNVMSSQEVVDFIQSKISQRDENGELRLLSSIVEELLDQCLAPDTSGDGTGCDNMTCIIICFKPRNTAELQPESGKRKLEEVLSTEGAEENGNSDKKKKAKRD
Target,log2 fold change [1],log2 fold change (crizotinib),log2 fold change [2],log2 fold change [3],log2 fold change (duvelisib),log2 fold change (gandotinib),log2 fold change (tozasertib),log2 fold change [4],log2 fold change (doramapimod),log2 fold change (ispinesib)
PFDN1 (UniProt O60925),0.018,0.069,0.264,-0.115,0.175,0.029,0.072,0.081,0.018,0.277
PCYT1B (UniProt Q9Y5K3),-0.008,-0.109,0.147,-0.109,-0.019,-0.088,0.024,0.044,-0.036,0.12
PRCP (UniProt P42785),0.012,-0.078,-0.088,-0.037,0.045,0.006,0.036,-0.037,-0.034,-0.096
PEX7 (UniProt O00628),-0.011,-0.037,0.121,0.024,0.04,-0.005,-0.042,0.145,0.002,-0.078
PSMD2 (UniProt Q13200),0.017,0.019,-0.063,0.075,-0.064,0.015,0.023,0.004,0.021,-0.017
PI4K2A (UniProt Q9BTU6),0.031,-0.185,0.032,0,0.043,-0.004,-0.009,0.001,0.015,-0.244 (active)
PRPF38B (UniProt Q5VTL8),-0.051,-0.026,0.058,-0.269 (active),0.023,0.001,-0.022,-0.002,0.005,0.193
PRMT3 (UniProt O60678),-0.067,-0.137,-0.002,-0.058,-0.028,-0.156,0.002,0.111,-0.037,-0.02
PPM1G (UniProt O15355),0.114,-0.028,0.045,-0.083,0.044,-0.026,0.081,0.171,-0.008,-0.055
PDSS2 (UniProt Q86YH6),-0.034,0.078,0.075,-0.058,-0.083,0.098,-0.118,0.149,0.049,-0.031
PNPLA8 (UniProt Q9NP80),-0.009,-0.12,0.002,-0.034,-0.003,0.031,-0.011,-0.002,0.023,-0.051
PIP4K2B (UniProt P78356),0.63 (active),-0.01,0.048,-0.072,0.028,-0.031,-0.025,-0.009,-0.055,-0.007
PKN1 isoform 2 (UniProt Q16512),0.03,-0.233,-0.015,-0.12,0.001,-0.165,-0.052,0.075,0.022,-0.065
PPOX (UniProt P50336),0.173,-0.197,0.128,-0.077,0.304,0.427,0.019,0.091,0.378,0.02
PIK3C3 (UniProt Q8NEB9),0.147,-0.037,-0.125,0.06,0.258 (active),0.164,0.012,-0.008,0.127,-0.101
PSMD5 (UniProt Q16401),0.008,0.006,0.046,-0.064,-0.023,-0.051,0.043,-0.013,-0.03,0.03
PFAS (UniProt O15067),-0.062,0.124,0.014,0,-0.026,-0.152,-0.132,0.081,-0.018,0.128
PPP4R3B (UniProt Q5MIZ7),-0.003,0.124,0.064,-0.035,0.048,-0.075,0.149,0.056,0,0.056
PEX11B (UniProt O96011),-0.042,0.02,0.148,-0.012,0.081,-0.073,0.065,0.014,0.002,0.07
PIK3CB (UniProt P42338),0.043,-0.077,0.064,0.034,0.318 (active),-0.041,-0.075,0.06,0,-0.057
PPP2R5E (UniProt Q16537),-0.024,-0.15,0.037,0.105,0.078,0.167,-0.072,0.015,-0.01,-0.024
PRPF3 (UniProt O43395),0.009,-0.025,0.114,0.193,0.053,-0.067,0.007,0.174,-0.024,0.025
PTTG1IP (UniProt P53801),0.043,0.1,0.102,-0.044,0.118,0.094,0.107,-0.075,-0.106,
PARG (UniProt Q86W56),-0.027,-0.147,0.013,0.016,-0.005,-0.094,0.022,0.123,0.015,-0.148
PLBD1 (UniProt Q6P4A8),-0.01,-0.082,0.009,-0.032,0.01,0.011,-0.005,-0.032,-0.007,0.016
POLD3 (UniProt Q15054),0.177,-0.055,0.155,-0.076,0.018,-0.049,0.048,0.008,-0.012,-0.123
PRKCE (UniProt Q02156),0.051,-0.071,0.083,-0.168,0.032,-0.092,0.071,0.055,-0.003,
PML (UniProt P29590),-0.011,0.017,0.025,-0.027,0.072,-0.019,0.07,-0.051,-0.054,-0.027
